Screens: PubChem BioAssay, several laboratories
PrP 5UTR inh: suppresses PrP 5' UTR mRNA reporter expression; hit rate 0.35% among 340,000; inhibition, % (test concentration not listed); cell-based PrP 5' UTR mRNA reporter, plate reader; in the data active = inhibition above about 52%
Mtb hypoxia rep: Mtb hypoxia fluorescent reporter inhibition. hit rate 0.1% among 300,000. AID 1159583. M. tuberculosis hypoxia-regulated fluorescent reporter, fluorescence. fluorescence inhibition, % (test concentration not listed); in the data active = fluorescence inhibition mostly above about 23%, no sharp cut-off; inactive = mostly below about 17%
PrPC TRFRET: reduces human prion protein on the cell surface. cell surface PrPC, TR-FRET read-out. P04156. AID 720596. hit rate 0.43% among 370,000. inhibition, % at 13.8 µM; in the data active = inhibition above about 24%
DUSP3 inh: blocks human VHR1 dual specificity phosphatase | recombinant VHR phosphatase, pNPP absorbance | inhibition, % at 13.3 µM | hit rate 0.52% among 290,000; in the data active = inhibition above about 50%
Target sequence (P51452 whole entry, looked up): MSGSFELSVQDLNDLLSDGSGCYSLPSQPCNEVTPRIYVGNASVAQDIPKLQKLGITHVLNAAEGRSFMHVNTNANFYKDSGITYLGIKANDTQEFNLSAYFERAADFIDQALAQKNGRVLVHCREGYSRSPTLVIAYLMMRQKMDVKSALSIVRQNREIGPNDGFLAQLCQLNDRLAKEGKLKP
MazF activator: MazEF (E. coli) toxin RNase activation. FAM/BHQ RNA-DNA oligo cleavage fluorescence, 5 h. activation, % at 20 µM. hit rate 0.32% among 350,000; in the data active = activation above about 50%
Target sequence (P0AE70 whole entry, looked up): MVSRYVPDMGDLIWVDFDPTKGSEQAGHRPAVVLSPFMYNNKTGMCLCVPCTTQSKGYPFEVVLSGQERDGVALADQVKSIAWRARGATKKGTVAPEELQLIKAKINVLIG
SARS 3CLpro inh-1: SARS-CoV 3CLpro protease inhibition; inhibition, % at 6 µM; recombinant SARS-CoV 3CLpro, quenched FRET peptide cleavage; AID 1706; hit rate 0.14% among 290,000; P0C6X7; in the data active = inhibition above about 12%
SARS 3CLpro inh-2: SARS 3CLpro inhibition, confirmation assay | shares compounds with SARS 3CLpro inh-1 | QFRET protease activity assay | inhibition, % at 6 µM | hit rate 36% among 380 | AID 1879; in the data active = inhibition above about 13%
Of the large screens only hits and unclear results are named; the others gave an inactive call (follow-up assays come after a bar, where shown). Most compounds without a hit are left out; they make up all but 1.5% or so of the library.

CCCCC1COCCS(=O)(=O)N1Cc1cccc([N+](=O)[O-])c1 (stereo unspecified)	none (no result: PrP 5UTR inh, PrPC TRFRET, DUSP3 inh, MazF activator, SARS 3CLpro inh-1)
O=C(NN=Cc1coc2ccccc2c1=O)c1cc(O)cc(O)c1	none (no result: PrP 5UTR inh, PrPC TRFRET, DUSP3 inh, MazF activator, SARS 3CLpro inh-1)
COc1ccc(Cc2nc(-c3ccc(Cl)cc3)no2)cc1	none
COc1ccc(C(=O)Nc2cccc(OC(=O)c3ccc(C)c(C)c3)c2)cc1	none (no result: Mtb hypoxia rep)
CCOc1ccc(N(Cc2cc3ccc(C)cc3[nH]c2=O)S(=O)(=O)c2ccccc2)cc1	SARS 3CLpro inh-1 13 | SARS 3CLpro inh-2 inactive
CCc1nc(N2CCN(C(=O)CCl)CC2)c2c3c(sc2n1)CC(C)CC3 (stereo unspecified)	SARS 3CLpro inh-1 38 (no result: Mtb hypoxia rep) | SARS 3CLpro inh-2 63
Cc1noc(C)c1S(=O)(=O)Nc1ccc(C(=O)Nc2ccc(OC(F)(F)F)cc2)cc1	SARS 3CLpro inh-1 13 | SARS 3CLpro inh-2 inactive
Cc1ccc(S(=O)(=O)Nc2cc(-c3ccccc3)nn2C)cc1Cl	SARS 3CLpro inh-1 14 | SARS 3CLpro inh-2 inactive
C[C@@H]1NC(=O)c2cc([N+](=O)[O-])cc(I)c2NCCCC[C@@H](C(N)=O)NC(=O)[C@H](CC(N)=O)NC1=O	SARS 3CLpro inh-1 14 (no result: Mtb hypoxia rep, PrPC TRFRET) | SARS 3CLpro inh-2 inactive
O=C(CSc1ccc(F)cc1)Nc1ccc2c(c1)C(=O)NC2=O	SARS 3CLpro inh-1 13 | SARS 3CLpro inh-2 inactive
O=c1c2cn[nH]c2[nH]c(=S)n1-c1ccccc1	none
O=C(CSc1ccccn1)Nc1nonc1[N+](=O)[O-]	SARS 3CLpro inh-1 41 (not shown: Mtb hypoxia rep) | SARS 3CLpro inh-2 49
O=C1C2C3C=CC(C3)C2C(=O)N1/N=C/c1ccc(-c2ccccc2[N+](=O)[O-])o1 (stereo unspecified)	SARS 3CLpro inh-1 12 (no result: Mtb hypoxia rep) | SARS 3CLpro inh-2 inactive
O=C(CSc1ccc(Cl)cc1)NN=Cc1ccc([N+](=O)[O-])o1	none (no result: PrP 5UTR inh, PrPC TRFRET, DUSP3 inh, MazF activator, SARS 3CLpro inh-1)
COC(=O)c1ccccc1SCc1csc(C)n1	none
COc1ccc(S(=O)(=O)NN(C)C)cc1N(C)S(=O)(=O)c1ccc(Cl)cc1	none
COc1ccc(C(=O)Nn2cnc3scc(-c4cccs4)c3c2=O)c(O)c1	SARS 3CLpro inh-1 14 (no result: DUSP3 inh) | SARS 3CLpro inh-2 inactive
CN(C)S(=O)(=O)c1ccc(C(=O)NCc2ccccc2)cc1	none
COc1ccc(S(=O)(=O)N2CCN(C(=O)Nc3ccccc3OC)CC2)cc1	SARS 3CLpro inh-1 13 | SARS 3CLpro inh-2 inactive
COc1ccc(C)cc1NC(=O)CSc1nc2scc(C)c2c(=O)[nH]1	SARS 3CLpro inh-1 13 | SARS 3CLpro inh-2 inactive
O=c1c(C=NN2CCOCC2)c(O)n(-c2ccccc2)c(=S)n1-c1ccccc1	none (no result: PrP 5UTR inh, PrPC TRFRET, DUSP3 inh, MazF activator, SARS 3CLpro inh-1)
COc1ccccc1CCNC(=O)C(=O)NCC1OCCN1S(=O)(=O)c1ccc2c(c1)OCCO2 (stereo unspecified)	SARS 3CLpro inh-1 13 | SARS 3CLpro inh-2 inactive
Cc1cc(SC(C)C(=O)NCC(=O)Nc2ccc(F)c(F)c2F)nc2ccccc12 (stereo unspecified)	none
C#CCOCCOCCOCCNc1nc(N2CCN(C(=O)C(C(C)CC)n3cc(C(N)CO)nn3)CC2)nc(N2CCN(C(=O)C(C(C)CC)n3cc(C(N)CC(C)C)nn3)CC2)n1 (stereo unspecified)	none (no result: PrP 5UTR inh, PrPC TRFRET, DUSP3 inh, MazF activator, SARS 3CLpro inh-1)
O=C(O)COc1ccccc1C=NNC(=O)c1cc2ccccc2cc1O	none (no result: PrP 5UTR inh, PrPC TRFRET, DUSP3 inh, MazF activator, SARS 3CLpro inh-1)
O=C1/C(=C/c2cccc(Cl)c2)SC(=S)N1CCC(=O)N1CCCCC1CCO (stereo unspecified)	SARS 3CLpro inh-1 14 | SARS 3CLpro inh-2 inactive
Cc1cc(NC(=O)COn2nnc3ccc(S(C)(=O)=O)cc32)ccc1Br	SARS 3CLpro inh-1 24 | SARS 3CLpro inh-2 31
Cc1ccsc1C=NNC(=O)c1ccc2c(c1)OCCO2	none (no result: PrP 5UTR inh, PrPC TRFRET, DUSP3 inh, MazF activator, SARS 3CLpro inh-1)
CCOc1ccc(C2C(C(=O)c3ccc(C)o3)=C(O)C(=O)N2c2nc(C)c(C(=O)OC)s2)cc1 (stereo unspecified)	SARS 3CLpro inh-1 12 | SARS 3CLpro inh-2 inactive
COc1cccc2sc(Nc3nnc(-c4ccccc4Cl)o3)nc12	none
COc1ccc(Nc2nnc(C)c3ccccc23)cc1C(N)=O	none (no result: Mtb hypoxia rep)
Cc1cc(C(=O)NC2CCCc3c2cnn3-c2ccc(C(C)(C)C)cc2)n[nH]1 (stereo unspecified)	SARS 3CLpro inh-1 13 | SARS 3CLpro inh-2 inactive
Cc1cc(Br)c(NC(=O)COn2nnc3ccc(S(C)(=O)=O)cc32)c(Br)c1	SARS 3CLpro inh-1 12 | SARS 3CLpro inh-2 inactive
COc1cccc(C(C)=NNC(=O)c2cc(-c3cccnc3)nc3ccccc23)c1	none (no result: PrP 5UTR inh, PrPC TRFRET, DUSP3 inh, MazF activator, SARS 3CLpro inh-1)
CCn1nc(-c2ccccc2)nc2c(=O)n(C)c(=O)nc1-2	SARS 3CLpro inh-1 17 (no result: PrPC TRFRET) | SARS 3CLpro inh-2 37
COc1ccc(S(=O)(=O)Nc2ccc(Cc3ccncc3)cc2)cc1OC	none
CC(=O)N(c1ccc(C(F)(F)F)cc1)S(=O)(=O)c1ccc(N2C(=O)CCC2=O)cc1	SARS 3CLpro inh-1 13 | SARS 3CLpro inh-2 inactive
O=C(Nc1ccc(N2CCOCC2)cc1)c1cnccn1	none
CC(=NNC(=S)NC(C)C)c1cccc([N+](=O)[O-])c1	none (no result: PrP 5UTR inh, PrPC TRFRET, DUSP3 inh, MazF activator, SARS 3CLpro inh-1)
COC(=O)OCC12CCC(O1)C1(C)C(=O)OCC21 (stereo unspecified)	none
CCOC(=O)c1c(NC(=O)CCl)sc(CN(C)C)c1-c1ccccc1	SARS 3CLpro inh-1 31 | SARS 3CLpro inh-2 59
CC(=O)n1cc(N(C(=O)CCl)c2ccc([N+](=O)[O-])cc2)c2ccccc21	SARS 3CLpro inh-1 14 | SARS 3CLpro inh-2 36
COc1ccccc1-n1c(C)c(C(=O)O)c2cc(OC)c3ccccc3c21	SARS 3CLpro inh-1 14 | SARS 3CLpro inh-2 inactive
CCN(CC)CCNc1ncnc2c1[nH]c1ccc(OC)cc12	none (no result: PrP 5UTR inh, PrPC TRFRET, DUSP3 inh, MazF activator)
COC(=O)C1=C(c2ccc(OC)c(OC)c2)CC2CCC1N2C(=O)NCCOc1ccc(OC)cc1 (stereo unspecified)	none (no result: PrP 5UTR inh, PrPC TRFRET, DUSP3 inh, MazF activator, SARS 3CLpro inh-1)
CCOC(=O)C1=C(C)N=c2sc(=Cc3ccc(OCC(=O)O)cc3)c(=O)n2C1c1ccccc1OC (stereo unspecified)	none (no result: PrP 5UTR inh, PrPC TRFRET, DUSP3 inh, MazF activator, SARS 3CLpro inh-1)
CCOc1ccc(NC(=O)CSc2nc(NS(=O)(=O)c3ccc(C)cc3)cc(=O)[nH]2)cc1	SARS 3CLpro inh-1 13 | SARS 3CLpro inh-2 inactive
COc1ccc(S(=O)(=O)N2CCOC2CNC(=O)C(=O)NCCN(C)C)cc1 (stereo unspecified)	SARS 3CLpro inh-1 13 | SARS 3CLpro inh-2 inactive
